Bioassay records (PubChem BioAssay)
TRHR agonist-1 – qHTS for Small Molecule Agonists and Allosteric Enhancers of Human TRH Receptor: Primary Screen for Agonists; Thyrotropin-releasing hormone receptor (Homo sapiens), P34981; TRHR cells, calcium flux fluo-8, FDSS agonist mode; activation, % at 2 µM; 360,000 compounds, 0.18% hits; AID 493084, 2011; in the data active = activation above about 30%; note: 0% is about no effect
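Fluo-8-loaded TRHR cells; 10 s baseline, compound added, kinetic Ca2+ fluorescence read 1/s, agonist mode.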
D1 PAM – Potentiators of Human D1 Dopamine Receptor: qHTS; D(1A) dopamine receptor (Homo sapiens), P21728; HEK293 TREx D1 cells, calcium flux, dopamine EC20 potentiation; potentiation, % at 10 µM; 360,000 compounds, 0.036% hits; AID 504651, 2011; in the data active = potentiation above about 30%; note: 0% is about no effect
Target sequence (P21728 whole entry, looked up): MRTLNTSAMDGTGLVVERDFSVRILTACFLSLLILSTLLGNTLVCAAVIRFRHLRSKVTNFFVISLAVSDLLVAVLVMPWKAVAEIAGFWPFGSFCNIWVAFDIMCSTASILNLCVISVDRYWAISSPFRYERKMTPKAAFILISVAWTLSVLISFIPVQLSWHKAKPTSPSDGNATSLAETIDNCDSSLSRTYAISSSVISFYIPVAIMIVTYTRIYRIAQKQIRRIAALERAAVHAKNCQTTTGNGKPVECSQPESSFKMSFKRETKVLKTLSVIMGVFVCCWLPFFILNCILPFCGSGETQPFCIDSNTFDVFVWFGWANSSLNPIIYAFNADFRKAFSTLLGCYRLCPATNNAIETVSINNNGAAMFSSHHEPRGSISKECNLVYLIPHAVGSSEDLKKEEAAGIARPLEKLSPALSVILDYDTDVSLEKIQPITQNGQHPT
TRHR enhancer-1 – qHTS for Small Molecule Agonists and Allosteric Enhancers of Human TRH Receptor: Primary Screen for Enhancers. Thyrotropin-releasing hormone receptor (Homo sapiens), P34981. TRHR cells, fluo-8 calcium fluorescence, EC20 TRH enhancement. enhancement, % at 2 µM. 360,000 compounds, 0.66% hits. AID 493056, 2011; in the data active = enhancement above about 30%; note: 0% is about no effect
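Enhancer read-out: after compound pinning and an initial kinetic agonist-mode read, an EC20 of TRH (10 nM final) was injected and fluo-8 calcium signal (Ex 480/Em 530) followed at 1 s/cycle for 100 cycles in TRHR-expressing cells.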
D1 ag – Allosteric Agonists of the Human D1 Dopamine Receptor: qHTS; activation, % at 2 µM; D(1A) dopamine receptor (Homo sapiens), P21728; 360,000 compounds, 1% hits; HEK293 T-REx D1 cells, calcium flux, agonist mode; in the data active = activation above about 30%; note: 0% is about no effect
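Tetracycline-induced HEK293 TREx D1 cells, force-coupled to calcium signalling, were dye-loaded with a no-wash calcium kit. Compound was pin-added after a 10 s baseline. Fluorescence was read kinetically at 1 cycle/s for 180 s, with calcium rises flagged as agonism.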
D1 antagonist – Antagonist of Human D 1 Dopamine Receptor: qHTS. D(1A) dopamine receptor (Homo sapiens), P21728. HEK293 TREx D1 cells, calcium flux, dopamine EC80; hits give low values. activity change, negative = inhibition, % at 10 µM. 360,000 compounds, 3.2% hits. AID 504652, 2011; in the data active = activity change below about -30%; note: % is set by controls: 0 for no effect and ±100 for the full control effect
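After overnight tetracycline induction at 30 C, force-coupled D1 HEK293 cells took up a no-wash calcium dye at room temperature. Compounds were added and monitored 180 s, and the response to EC80 dopamine was then recorded.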
TRHR enhancer-2 – qHTS for Small Molecule Agonists and Allosteric Enhancers of Human TRH Receptor: Confirmation Screen for Enhancers; shares compounds with TRHR enhancer-1; 970 tested, under 10 active; activity change, negative = inhibition, % at 46.1 µM; TRH receptor cell assay, enhancer confirmation qHTS;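 note: compound effect scored on response to added TRH at EC20 of 10 nM; 0% is about no effect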
TRHR agonist-2 – qHTS for Small Molecule Agonists and Allosteric Enhancers of Human TRH Receptor: Confirmation Screen for Agonists; shares compounds with TRHR enhancer-1; TRHR-expressing cells, agonist activation read-out; Potency, µM (doses to about 46.1 µM), for inactives: at the top dose activation, usual class: activators; 970 compounds, 8% hits; AID 493078, 2011; note: potency is the fitted concentration of half-maximal effect; 0% is about no effect; nearly all actives have a fitted effect of over 75% in size
Starred values were filed as active, the others as inactive. In the library only some 4.7% were active in any assay of this set; here they are far more common. Unless noted, calls come from the whole dose curve; as a rule, active = well fitted curve in the direction sought with a large enough effect; inconclusive = small, poorly fitted or top-dose-only effect, or another doubt; inactive = no such curve, though single readings can be large; an effect the other way counts as inactive or inconclusive.

For Cc1cc(CNC(=O)C2CCC(=O)N(CCc3cccc(F)c3)C2)nn1C (stereo not drawn) the results were TRHR agonist-1 0.8, D1 PAM -1.2, TRHR enhancer-1 8.3, D1 ag 2.0 and D1 antagonist 1.1.
`Cc1ccc2c(=O)c(C(=O)c3cccc(Cl)c3)cn(CC(=O)NC3CCCCC3)c2n1` gave TRHR agonist-1 -0.6, D1 PAM -4.1, TRHR enhancer-1 8.2, D1 ag 2.7 and D1 antagonist -0.3.
Screening COc1c(O)ccc(/C=C(\C#N)c2nc3ccccc3[nH]2)c1[N+](=O)[O-] returned TRHR agonist-1 2.2, D1 PAM -4.3, TRHR enhancer-1 -1.5, D1 ag 2.1 and D1 antagonist 12.6.
For COc1ccc(COC(=O)C2=C(C)NC(=O)NC2c2ccccc2)cc1 (stereo not drawn) the results were TRHR agonist-1 0.1, D1 PAM 4.2, TRHR enhancer-1 43.9*, D1 ag 5.9, D1 antagonist 11.1, TRHR enhancer-2 -5.1 and TRHR agonist-2 0.4%.
Screening O=C(CSc1ccc(-c2ccc(F)cc2)nn1)N1CCOCC1 returned TRHR agonist-1 0.0, D1 PAM 4.2, TRHR enhancer-1 49.7*, D1 ag 5.8, D1 antagonist 0.4, TRHR enhancer-2 -5.1 and TRHR agonist-2 1.0%.
`Cc1ccc(C)c(NC(=O)C2CCCN(S(=O)(=O)c3c(C)nn(C)c3C)C2)c1` (stereo not drawn) gave TRHR agonist-1 30.2*, D1 PAM -0.1, TRHR enhancer-1 -0.5, D1 ag 1.6, D1 antagonist 0.1, TRHR enhancer-2 -7.2 and TRHR agonist-2 3.6%.
For COC(=O)C1=C(C)N(c2ccc(OC)cc2)C(C)=C(C(=O)OC)C1c1ccc(OC)cc1 the results were TRHR agonist-1 -0.3, D1 PAM 0.6, TRHR enhancer-1 41.3*, D1 ag 3.9, D1 antagonist -19.6, TRHR enhancer-2 -4.8 and TRHR agonist-2 -0.7%.
OCC1(CCc2ccccc2)CCN(Cc2ccccc2Cl)CC1 was read as TRHR agonist-1 3.0, D1 PAM -5.5, TRHR enhancer-1 60.3*, D1 ag 8.1, D1 antagonist 19.7, TRHR enhancer-2 -5.3 and TRHR agonist-2 4.8%.
For CC(C)(C)C(=O)CN1C(=O)NC(c2ccccc2)(c2ccccc2)C1=O the results were TRHR agonist-1 2.8, D1 PAM 7.8, TRHR enhancer-1 41.6*, D1 ag 0.6, D1 antagonist 1.9, TRHR enhancer-2 -1.0 and TRHR agonist-2 0.2%.
Screening CCOc1ccc(N=C2NC(=O)C(CC(=O)O)S2)cc1 (stereo not drawn) returned TRHR agonist-1 1.2, D1 PAM -3.3, TRHR enhancer-1 53.2*, D1 ag 3.4, D1 antagonist -4.0, TRHR enhancer-2 -11.0 and TRHR agonist-2 -0.9%.
Screening COC(=O)CCCNC(=O)OCc1ccc([N+](=O)[O-])cc1 returned TRHR agonist-1 -1.0, D1 PAM -6.5, TRHR enhancer-1 67.1*, D1 ag 2.7, D1 antagonist 13.2, TRHR enhancer-2 -3.5 and TRHR agonist-2 1.7%.
Screening Oc1ccc(C(c2nnnn2C2CCCC2)N2CCc3ccccc3C2)cc1 (stereo not drawn) returned TRHR agonist-1 44.6*, D1 PAM -1.4, TRHR enhancer-1 0.7, D1 ag 1.6, D1 antagonist 4.3, TRHR enhancer-2 -12.5 and TRHR agonist-2 0.7%.
Screening N#C/C(=C\c1ccc[nH]1)C(=O)Nc1ccccc1Cl returned TRHR agonist-1 2.5, D1 PAM -3.8, TRHR enhancer-1 10.6, D1 ag 5.3 and D1 antagonist 0.0.
CCOC(=O)C1(CC2CC2)CCN(S(=O)(=O)C[C@]23CC[C@H](CC2=O)C3(C)C)CC1 was read as TRHR agonist-1 33.7*, D1 PAM -3.9, TRHR enhancer-1 1.1, D1 ag 5.8, D1 antagonist 1.5, TRHR enhancer-2 4.6 and TRHR agonist-2 inconclusive.
`N#Cc1ccccc1S(=O)(=O)N1CCN(C(=O)C2COc3ccccc3O2)CC1` (stereo not drawn) gave TRHR agonist-1 -0.5, D1 PAM 7.9, TRHR enhancer-1 54.1*, D1 ag 1.0, D1 antagonist -1.3, TRHR enhancer-2 -9.6 and TRHR agonist-2 inconclusive.
`COc1ccc(CCNC(=O)Oc2ccccc2)cc1OC` gave TRHR agonist-1 -0.9, D1 PAM 3.5, TRHR enhancer-1 -0.2, D1 ag 1.4 and D1 antagonist -1.6.
C=CC(=O)NCC1OCCc2ccccc21 (stereo not drawn) was read as TRHR agonist-1 0.3, D1 PAM 0.7, TRHR enhancer-1 2.1, D1 ag 1.3 and D1 antagonist 4.4.
Screening C=C1C(=O)O[C@H]2[C@H]1[C@@H](O)CC(=C)[C@@H]1CC(=O)[C@@H](C)[C@H]21 returned TRHR agonist-1 0.7, D1 PAM 1.2, TRHR enhancer-1 51.5*, D1 ag 4.5, D1 antagonist 10.7, TRHR enhancer-2 -6.0 and TRHR agonist-2 1.2%.
`COc1ccc(CNC(=O)C(C)N2Cc3ccccc3C2=O)cc1` (stereo not drawn) gave TRHR agonist-1 -0.1, D1 PAM -1.3, TRHR enhancer-1 -1.3, D1 ag 0.7 and D1 antagonist -8.7.
Screening COc1cc(O)c(C(CC(=O)N2CCCC2)c2cc(OC)c(OC)c(OC)c2)c(OC)c1 (stereo not drawn) returned TRHR agonist-1 -0.8, D1 PAM -8.7, TRHR enhancer-1 49.4*, D1 ag 0.3, D1 antagonist 1.5, TRHR enhancer-2 -3.2 and TRHR agonist-2 7.3%.
CC1CCCC(C)N1C(=O)CN1C(=O)NC2(CCOc3ccccc32)C1=O (stereo not drawn) was read as TRHR agonist-1 -0.2, D1 PAM -3.9, TRHR enhancer-1 45.4*, D1 ag 4.7, D1 antagonist -31.2*, TRHR enhancer-2 4.7 and TRHR agonist-2 7.9%.
For CSc1ccc(CCNC(=O)c2cc3cc4cc(C)ccc4nc3s2)cc1 the results were TRHR agonist-1 0.3, D1 PAM -4.3, TRHR enhancer-1 0.9, D1 ag 5.5 and D1 antagonist 9.6.
